Rows were chosen to be rich in hits. Some 5.2% of all compounds tested hit in one or more screens of this group.
SKN-1 inh – suppressors of acrylamide-induced Pgst-4::GFP reporter in worms, primary screen, SKN-1 inhibitor project, whole organism, uHTS, GFP/RFP fluorescence ratio, strain VP596. hit rate 0.49% among 360,000. C. elegans VP596 Pgst-4::GFP/RFP ratio, 24 h. inhibition, % at 21.8 µM;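 active means interference check ratio from 0.5 to 1.5 plus GFP to RFP signal ratio inhibition reaching or exceeding a fixed threshold, cut at about 30% in these data, passing the limit was not always enough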
esBAF inh – Bmi1 luciferase reporter increase in mESCs, primary screen, esBAF inhibitor project, mouse ES cells, Bmi1 luciferase knock-in, single point. 24 h; 100% = twice the neutral-well signal. reporter increase, % at 12.5 µM. hit rate 2% among 350,000. AID 602393, 2012; in the data active means activation above about 40%;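 further: 0% = median of the plate's neutral control wells and 100% = double that signal; a rise in the Bmi1 reporter signal indicates esBAF inhibition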
SMARCA2 act – SMARCA2 (BRM) function activators, primary screen, cell-based, luminescence, high throughput; MG213 cells, MMTV-luciferase reporter, dexamethasone, overnight; activation, % at 9.1 µM; hit rate 1% among 370,000; in the data active means activation above about 7.8%;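 further: 0% = vehicle wells and 100% = reference activator wells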
Vif imaging – HIV Vif self-association inhibitors, primary screen, imaging, HEK293T, single point. HEK293T cells, Vif self-association by quenched fluorescence, 24 h. inhibition, % at 7.49 µM. hit rate 0.35% among 340,000; in the data active means inhibition above about 50%, passing the limit was not always enough
NadD inh – inhibitors of S. aureus NadD, primary screen, biochemical, colorimetric, uHTS; Nicotinate-nucleotide adenylyltransferase NadD (Staphylococcus aureus N315); purified NadD enzyme, colorimetric absorbance read-out; inhibition, % at 20 µM; hit rate 0.78% among 360,000; in the data active means inhibition above about 26%
NR3A LBD binder – binders of NR3A ligand-binding domain, primary screen, biophysical, differential scanning fluorimetry, uHTS | Glutamate receptor ionotropic, NMDA 3A (GRIN3A) ligand-binding domain | NR3A LBD differential scanning fluorimetry, Tm shift; 0% = protein alone, 100% = glycine-bound protein | Tm shift relative to glycine control, % at 25 µM | hit rate 2.5% among 340,000;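 active means melting temperature shift of at least 10% of the positive control shift, at one fixed dose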
The depositor's hits bear a star.

What do the screens show for `COc1ccc(S(=O)(=O)Nc2ccc3c(c2)CC(=O)N([C@@H](C)CO)C[C@H](C)[C@H](CN(C)CC2CCCCC2)O3)cc1`?
esBAF inh: -1.3

What do the screens show for `CCCNC(=O)Nc1ccc2c(c1)C(=O)N(C)C[C@H](OC)[C@@H](C)CN(CC1CCCC1)[C@@H](C)CO2`?
esBAF inh: 1.3

What do the screens show for `C[C@@H]1CN([C@@H](C)CO)C(=O)c2c(c3ccccc3n2C)-c2ccccc2CO[C@H]1CN(C)Cc1ccc(C(=O)O)cc1`?
esBAF inh: -2.7

Results for O=C(C[C@H]1CC[C@H](NC(=O)C2CC2)[C@H](CO)O1)NCCCN1CCOCC1 ?
esBAF inh: -1.8

What do the screens show for `COc1ccc(C(=O)c2oc3ccc(OC)cc3c2N)cc1`?
SKN-1 inh: 43.8*; esBAF inh: 86.0*; SMARCA2 act: 1.6; Vif imaging: -6.0; NadD inh: -4.9; NR3A LBD binder: 0.1

How did O=C(NCCCO)c1ccc2nc(-c3ccco3)c(-c3ccco3)nc2c1 do in these assays?
SKN-1 inh: -2.5; esBAF inh: 3.6; SMARCA2 act: -1.2; Vif imaging: -12.4; NadD inh: 11.2; NR3A LBD binder: -1.4

What do the screens show for `CCS(=O)(=O)N(C)C[C@@H]1OCc2ccccc2-c2c(n(C)c3ccccc23)C(=O)N([C@@H](C)CO)C[C@@H]1C`?
esBAF inh: 1.8

How did C[C@H](CO)N1C[C@H](C)[C@@H](CN(C)C(=O)NC2CCCCC2)Oc2c(NC(=O)Nc3ccc(C(F)(F)F)cc3)cccc2C1=O do in these assays?
SKN-1 inh: -7.5; esBAF inh: 0.4; SMARCA2 act: -1.9; Vif imaging: -3.6; NadD inh: -4.6; NR3A LBD binder: 10.9*

How did COc1ccc(CNc2ccc(-c3ccc(OC)cc3)nn2)cc1 do in these assays?
SKN-1 inh: 20.4; esBAF inh: 44.7*; SMARCA2 act: -1.2; Vif imaging: 3.4; NadD inh: -5.9; NR3A LBD binder: -12.1

What do the screens show for `C[C@@H]1CN([C@@H](C)CO)C(=O)c2cc(NS(=O)(=O)c3ccc(F)cc3)ccc2O[C@@H](C)CCCCO[C@@H]1CN(C)C(=O)c1ccccc1`?
esBAF inh: 2.1

How did CCC(=O)N1CCN(c2nc3ccccc3s2)CC1 do in these assays?
SKN-1 inh: -5.6; SMARCA2 act: 2.9; Vif imaging: 3.9; NadD inh: 0.8; NR3A LBD binder: -9.7

Results for O=C(Nc1ccc(F)cc1)NC1CCCCCCC1 ?
SKN-1 inh: -24.2; esBAF inh: 59.1*; SMARCA2 act: 5.9; Vif imaging: -2.9; NadD inh: 0.3; NR3A LBD binder: -2.3

Results for COc1cc2c(cc1NC(=O)Nc1ccc(C)cc1)oc1ccccc12 ?
SKN-1 inh: 8.0; esBAF inh: 21.7; SMARCA2 act: -1.5; NadD inh: 5.8; NR3A LBD binder: 28.6*

How did CC1=C(C(=O)Nc2ccccn2)C(c2ccccc2Cl)NC(=S)N1 (stereo not given) do in these assays?
SKN-1 inh: 6.8; esBAF inh: 65.9*; SMARCA2 act: 4.7; Vif imaging: -8.8; NadD inh: 5.0; NR3A LBD binder: -1.7

How did COC(=O)[C@@H](Cc1c[nH]c2ccccc12)NC(=O)c1ccc2c(c1)OCO2 do in these assays?
SKN-1 inh: -1.2; esBAF inh: 68.0*; SMARCA2 act: 4.7; Vif imaging: -6.3; NadD inh: -8.1; NR3A LBD binder: 2.5

How did COc1ccc(N=Nc2cc(OC)c(N)cc2OC)cc1 do in these assays?
SKN-1 inh: 14.7; esBAF inh: 51.1*; SMARCA2 act: -0.1; Vif imaging: 5.7; NadD inh: 3.5; NR3A LBD binder: 0.5

How did O=C(N[C@@H]1C=C[C@@H](CC(=O)N2CCOCC2)O[C@@H]1CO)c1ccc2c(c1)OCO2 do in these assays?
esBAF inh: -1.1

How did CC(C)OC(=O)CC1=NC(=O)CS1 do in these assays?
SKN-1 inh: 0.4; esBAF inh: -9.8; SMARCA2 act: -6.5; Vif imaging: -18.8; NadD inh: 1.3; NR3A LBD binder: -0.4

How did COc1ccc(C(=O)NNC(=O)c2cccc3ccccc23)cc1 do in these assays?
SKN-1 inh: 20.1; esBAF inh: 53.6*; SMARCA2 act: 0.9; Vif imaging: 3.3; NadD inh: -4.9; NR3A LBD binder: 0.6

What do the screens show for `Cc1ccc(O)c(NC(=O)CSc2ccc(Cl)cc2)c1`?
SKN-1 inh: 1.9; esBAF inh: 6.7; SMARCA2 act: -1.5; Vif imaging: -12.9; NadD inh: -2.6; NR3A LBD binder: -4.9

What do the screens show for `CC(C)C#Cc1cnc2c(c1)C(=O)N([C@H](C)CO)C[C@@H](C)[C@H](CN(C)C(=O)Cc1ccncc1)O2`?
esBAF inh: -0.1

How did CCC(C)(C)NC(=O)C(c1cccn1C)N(C(=O)Cn1nnc2ccccc21)c1ccc(OC)cc1 (stereo not given) do in these assays?
SKN-1 inh: -24.9; SMARCA2 act: 1.1; NadD inh: -2.5; NR3A LBD binder: 10.7*

How did C[C@H](CO)N1C[C@H](C)[C@@H](CN(C)C(=O)Nc2ccc(F)cc2)OCCCC[C@H](C)Oc2ccc(NC(=O)Nc3cccc4ccccc34)cc2C1=O do in these assays?
esBAF inh: 9.0

What do the screens show for `COc1cccc(/C=N/NC(=O)C[n+]2ccccc2)c1OC`?
SKN-1 inh: -0.9; SMARCA2 act: 3.2; Vif imaging: 6.7; NadD inh: 0.6; NR3A LBD binder: -1.9

How did CO[C@H]1CN(C)C(=O)c2ccc(NC(=O)Nc3cccc(F)c3)cc2OC[C@@H](C)NC[C@H]1C do in these assays?
esBAF inh: -0.5

What do the screens show for `COc1ccccc1NC(=O)N1CCCCN2[C@H](C1)[C@@H](c1ccc(C#CC3CCCC3)cc1)[C@@H]2CO`?
esBAF inh: -3.8

What do the screens show for `C[C@@H]1CN([C@H](C)CO)C(=O)c2cc(-c3cccc(F)c3)cnc2O[C@H]1CN(C)C(=O)C1CCC1`?
esBAF inh: 2.6

Results for Cc1ccc(C(=O)N/N=C/c2ccoc2)cc1C ?
SKN-1 inh: -10.1; esBAF inh: 49.8*; SMARCA2 act: 0.4; Vif imaging: 14.7; NadD inh: 4.7; NR3A LBD binder: -0.6

Results for O=C(CNC(=O)c1cccc(Br)c1)N/N=C/c1cc(Br)cc(Br)c1O ?
SKN-1 inh: 3.5; SMARCA2 act: -0.5; Vif imaging: -1.8; NadD inh: 1.8; NR3A LBD binder: 17.1*
